High-throughput results as filed in PubChem BioAssay.
EWS-Fli block = EWS/Fli transcriptional activity inhibition; A673 NR0B1-luciferase reporter, viability-normalised; inhibition, % at 12.6 µM; 350,000 tested, 0.67% active;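 active = mean inhibition of at least 50% after viability correction, with every replicate also passing that limit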;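 note: firefly luciferase signal divided by Alamar Blue viability fluorescence both relative to DMSO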
LGR2 antag = Drosophila LGR2 receptor signaling inhibition; 380,000 tested, 0.35% active; inhibition, % at 9.99 µM; HEK293 LGR2, CRE-luciferase, bursicon-stimulated, 4 h;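 active = drop in luminescence signal, shown as inhibition above about 50% in the replicate tests, limit read from the data, passing the limit was not always enough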;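 note: agonist challenge used bursicon conditioned medium at about half maximal strength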
TROY signal inh = TROY signaling inhibition; Q293 LMP1-TROYcd NF-kB luciferase reporter, 4 h; 360,000 tested, 0.98% active; inhibition, % at 10 µM;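 active = compounds whose plate-normalised and pattern-corrected inhibition of the luciferase reporter signal at the single screening dose is 50% or more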
EBV LMP1 NFkB = Epstein-Barr LMP1 NF-kappaB reporter inhibition | 350,000 tested, 0.69% active | inhibition, % at 12.5 µM | LMP1-induced NF-kappaB luciferase reporter cells, luminescence | AID 504558; in the data active = inhibition above about 41%
TWEAK Fn14 block = inhibitors of TWEAK-Fn14 interaction signaling; TWEAK-stimulated Fn14 reporter cells, luciferase luminescence, 8 h; inhibition, % at 10 µM; 360,000 tested, 2% active; AID 1159606; in the data active = inhibition above about 50%
PAX8 inh HTS = lowers PAX8-driven luciferase in RMG-I cells | RMG-I TPO-luciferase reporter, SteadyGlo, 24 h | inhibition, % at 12.6 µM | 360,000 tested, 1.2% active;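 active = mean replicate inhibition at least 60% with every replicate also reaching 60%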;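 note: luciferase light reporting Pax8 driven TPO promoter activity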
Numbers stand for hits; . = inactive; / = no result shown. Rows were chosen to be rich in hits. Some 3.1% of all compounds tested hit in one or more screens of this group.

SMILES | EWS-Fli block | LGR2 antag | TROY signal inh | EBV LMP1 NFkB | TWEAK Fn14 block | PAX8 inh HTS
O=C(CN1C(=O)C(=O)c2ccccc21)OCN1C(=O)c2ccccc2C1=O | . | / | . | . | . | .
C[C@H]1CN([C@@H](C)CO)C(=O)Cc2cc(NC(=O)C3CC3)ccc2O[C@@H]1CN(C)CC1CCCCC1 | . | . | / | / | / | /
CCCC(=O)NCCCc1nc2ccccc2n1C | . | . | . | 92 | . | .
C[C@@H]1CN([C@H](C)CO)C(=O)c2cc(NC(=O)Nc3cccc4ccccc34)ccc2O[C@@H](C)CCCCO[C@H]1CN(C)Cc1ccncc1 | . | . | / | / | / | /
O=C(NCC[C@@H]1CC[C@H](NS(=O)(=O)c2cccc(Cl)c2)[C@H](CO)O1)c1cnccn1 | . | . | / | / | / | .
O=c1[nH]c(-c2cccnc2)nc2sc(-c3ccccc3)cc12 | . | . | . | . | . | .
Cc1cc(C)nc(/N=C(\N)Nc2ccc(OCc3ccccc3)cc2)n1 | . | . | . | . | . | .
Cc1ccc(S(=O)(=O)N(C)C[C@@H]2Oc3ccc(NS(=O)(=O)c4ccc(Cl)cc4)cc3C(=O)N([C@@H](C)CO)C[C@H]2C)cc1 | . | . | / | / | / | /
COc1cccc(/C=N/Nc2ccc(C(=O)O)cc2)c1O | . | / | 83.8 | 83.1 | 103.3 | 108.3
COc1cc2c(cc1OC)-c1cc(Nc3ccc4c(c3)OCCO4)nc(=O)n1CC2 | / | / | 79 | 51 | 86 | /
Cc1ccccc1Sc1ncnc2onc(C)c12 | / | . | . | . | . | /
COc1ccc(S(=O)(=O)Nc2ccc3c(c2)C(=O)N([C@H](C)CO)C[C@H](C)[C@@H](CN(C)S(=O)(=O)c2ccc(C)cc2)OCCCC[C@H](C)O3)cc1 | . | . | / | / | / | 78
CCN(CC)C(=S)Oc1ccc(Cl)cc1Cl | . | . | . | . | 96.5 | .
CC(C)c1ccc(S(=O)(=O)/N=C2/C=C(Sc3ncn[nH]3)C(=O)c3ccccc32)cc1 | / | / | 62 | . | 92 | /
COc1ccc(Cc2nnc(SCc3ccc([N+](=O)[O-])cc3)o2)cc1 | . | . | . | . | 65 | .
O=C1C(=C2CCCCC2)SC(=S)N1Cc1ccco1 | / | / | . | 44.2 | . | /
COc1ccc(C(NC(=O)C2CCN(Cc3ccc(Oc4ccccc4)cc3)CC2)c2ccccc2C)cn1 (stereo not drawn) | . | . | . | / | . | 63.0
O=C(c1ccccc1)N1CC2(C1)[C@H](c1ccccc1)[C@@H](CO)N2CC1CC1 | . | . | / | / | / | .
O=C(O)c1ccc(-n2cccc2/C=C2/NC(=O)N(c3cccc(Cl)c3)C2=O)cc1 | . | / | . | . | . | .
COC(=O)C[C@@H]1CC[C@H]2[C@@H](COc3ccc(NS(=O)(=O)c4ccc(F)cc4)cc3C(=O)N2C)O1 | . | . | / | / | / | .
COc1ccc(CCNc2cc(N3CCN(C(=O)c4ccccc4F)CC3)ccc2[N+](=O)[O-])cc1OC | / | / | . | . | 93 | /
CCC(C(=O)N1CCc2ccccc2C1)n1nc(C)n2c(cc3occc32)c1=O (stereo not drawn) | / | / | / | . | 81.3 | /
COc1cc(/C=C2\SC(=N)N(c3ccc(F)cc3)C2=O)ccc1O | . | . | . | . | 52 | .
Cc1ccc2nc(-c3ccncc3)c(Nc3ccccc3)n2c1 | . | . | . | . | . | 65
C[C@@H]1CN([C@H](C)CO)C(=O)c2cc(NS(=O)(=O)c3ccccc3)ccc2O[C@@H](C)CCCCO[C@H]1CN(C)Cc1ccc(Cl)c(Cl)c1 | . | . | / | / | / | 94
O=C1CC(=O)N(Cc2ccco2)C(=O)N1 | / | / | . | . | . | .
Cc1noc(C)c1NC(=O)Nc1ccc2c(c1)C(=O)N([C@H](C)CO)C[C@@H](C)[C@@H](CN(C)C(=O)Nc1ccc(C(F)(F)F)cc1)O2 | . | . | / | / | / | /
CCC(c1ccc(O)cc1)C(CC)c1ccc(O)cc1 (stereo not drawn) | . | . | 52 | . | . | .
Cc1sc2ncnc(N3CCC(C(=O)Nc4ccc(S(N)(=O)=O)cc4)CC3)c2c1C | . | . | . | . | . | .
COc1ccc(-c2ccc(SC)nn2)cc1 | 58 | 83 | . | . | 88 | .
